PubChem BioAssay (NCI)
Compounds without any hit were thinned out: in the full panel of roughly 83,000, 20% have a hit.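 For each line, cells grew in 96-well plates with the test compound present at a single concentration for 48 hours.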 A number with no mark means an inactive call. Active and inactive are the calls of the source. How the source made its calls: active means growth percent below 10; inactive means the rest.

How the values were obtained:
Test in all cases: NCI-60 one-dose screen, 48 h (100 = growth as untreated, 0 = no growth, -100 = all killed)
Details in all cases: 10 µM unless noted
[1] = tested on: SR leukemia
[2] = tested on: OVCAR-8 ovarian
[3] = tested on: OVCAR-5 ovarian
[4] = tested on: OVCAR-4 ovarian
[5] = tested on: SK-OV-3 ovarian
[6] = tested on: IGROV1 ovarian
[7] = tested on: OVCAR-3 ovarian
[8] = tested on: HS 578T breast
[9] = tested on: NCI/ADR-RES ovarian
[10] = tested on: T-47D breast
[11] = tested on: BT-549 breast
[12] = tested on: MDA-MB-435 melanoma
[13] = tested on: SW-620 colon
[14] = tested on: MCF7 breast
[15] = tested on: HCT-116 colon
[16] = tested on: HCC-2998 colon
[17] = tested on: KM12 colon
[18] = tested on: RPMI-8226 leukemia

`COc1cc(-c2n/c(=C\c3c(O)[nH]c4ccc(Cl)cc34)cc3c2=Nc2ccccc2-3)ccc1F` was tested, and the growth [1] was 7.25% (active), the growth [2] was -50.7% (active) and the growth [3] was 74%. The growth [4] was -56.9% (active), the growth [5] was -14.7% (active) and the growth [6] was -18% (active). For the same molecule, the growth [7] was -14.6% (active), the growth [8] was 14.8% and the growth [9] was 47%. The growth [10] was 56%, the growth [11] was 85.9% and the growth [12] was 21.3%. The growth [13] was -1.7% (active), the growth [14] was -54.2% (active) and the growth [15] was -45.8% (active). For the same molecule, the growth [16] was 71.6% and the growth [17] was 4.87% (active).

With `Cc1cc2nc3c4cc(C=O)ccc4n(CCN(C)C)c3nc2cc1C` the growth [1] was 3.27% (active), the growth [2] was 17.6% and the growth [3] was 22.5%. For the same molecule, the growth [4] was 23.8%, the growth [5] was 26.8% and the growth [6] was 5.83% (active). The growth [7] was 22.7%, the growth [8] was 51.6% and the growth [9] was 18.5%. The growth [10] was 22.3%, the growth [11] was 53.6% and the growth [12] was 25.6%. The growth [13] was 1.57% (active), the growth [14] was 2.77% (active) and the growth [16] was 40.6%. It also gave a growth [17] of 26.3%.

`N#CC1=C(N)Oc2c(cnn2-c2ccc([N+](=O)[O-])cc2[N+](=O)[O-])C1c1ccccc1` (stereo not given) was tested, and the growth [1] was 98.2%, the growth [2] was 101% and the growth [3] was 99.1%. The growth [4] was 109%, the growth [5] was 112% and the growth [6] was 100%. It also gave a growth [7] of 112%, a growth [8] of 89% and a growth [9] of 101%. The growth [10] was 98%, the growth [11] was 107% and the growth [12] was 101%. It also gave a growth [13] of 96.2%, a growth [14] of 97% and a growth [15] of 100%. The growth [16] was 101% and the growth [17] was 101%.

For `CN(C)c1ccc(Nc2c3ccccc3nc3cc(NC(=O)CCN4CCCC4)ccc23)cc1`, the growth [1] was -19.3% (active), the growth [2] was 4.51% (active) and the growth [3] was 11.5%. For the same molecule, the growth [4] was -17.9% (active), the growth [5] was 16.6% and the growth [6] was 1.29% (active). The growth [7] was -38.6% (active), the growth [8] was 19.8% and the growth [9] was 58.3%. For the same molecule, the growth [10] was 12.1%, the growth [11] was 23.6% and the growth [12] was -94.4% (active). For the same molecule, the growth [13] was -33.3% (active), the growth [14] was -21.8% (active) and the growth [15] was -56.2% (active). The growth [16] was -83.3% (active) and the growth [17] was -34.8% (active).

`CCOC(=O)CCN(CC(C)C)C(=S)Nc1ccccc1` showed a growth [1] of 97.1%, a growth [2] of 102% and a growth [3] of 100%. It also gave a growth [4] of 112%, a growth [5] of 130% and a growth [6] of 102%. It also gave a growth [7] of 124%, a growth [9] of 105% and a growth [10] of 105%. It also gave a growth [11] of 106%, a growth [14] of 98.8% and a growth [15] of 95.9%. It also gave a growth [16] of 108% and a growth [17] of 104%.

In the case of `CC(=O)O[C@@H]1C2CCC3C(CC[C@@]4(C)C3CC[C@@H]4C(C)N(C)C)[C@@]2(C)CC[C@@H]1NC(=O)C=C(C)C` (stereo not given in full), the growth [1] was -34.5% (active), the growth [2] was 44.3% and the growth [3] was 83.8%. For the same molecule, the growth [4] was -19.5% (active), the growth [5] was 65.4% and the growth [6] was 37.8%. For the same molecule, the growth [7] was 0.951% (active), the growth [8] was 16% and the growth [10] was -28% (active). The growth [11] was 26.4%, the growth [12] was -47.4% (active) and the growth [13] was -64.5% (active). For the same molecule, the growth [14] was -16.9% (active), the growth [15] was -55% (active) and the growth [16] was -23.5% (active). The growth [17] was 9.21% (active).

`COc1ccc(C(C)=O)c(OC)c1` was tested, and the growth [1] was 119%, the growth [2] was 109% and the growth [3] was 90.2%. It also gave a growth [4] of 103%, a growth [5] of 105% and a growth [6] of 127%. The growth [7] was 117%, the growth [8] was 113% and the growth [9] was 108%. For the same molecule, the growth [10] was 108%, the growth [11] was 106% and the growth [12] was 119%. It also gave a growth [13] of 106%, a growth [14] of 92% and a growth [15] of 103%. It also gave a growth [16] of 105% and a growth [17] of 110%.

`Cc1cc(C)c(S(=O)(=O)Oc2ccccc2[N+](=O)[O-])c(C)c1` was tested, and the growth [1] was 15.7%, the growth [2] was 29.8% and the growth [3] was 43.4%. It also gave a growth [4] of 42.9%, a growth [5] of 41.2% and a growth [6] of 30.2%. The growth [7] was -24.1% (active), the growth [8] was -16.4% (active) and the growth [9] was 8.3% (active). The growth [10] was 38.8%, the growth [11] was 40.6% and the growth [12] was -2.54% (active). The growth [13] was 8.04% (active), the growth [14] was 13.3% and the growth [15] was 19.7%. For the same molecule, the growth [16] was 32.1% and the growth [17] was 23%.

In the case of `CCN(CC)c1ccc(/C=N/NC(=O)CSc2nc3ccccc3c(=O)n2CCc2ccc(S(N)(=O)=O)cc2)c(O)c1`, the growth [1] was 13.8%, the growth [2] was 8.51% (active) and the growth [3] was 47.7%. The growth [4] was 19.7%, the growth [5] was 41.1% and the growth [6] was 13.7%. For the same molecule, the growth [7] was 1.89% (active), the growth [8] was 46.3% and the growth [9] was 82.6%. It also gave a growth [10] of 13.9%, a growth [11] of 45.2% and a growth [12] of 31.9%. The growth [13] was 27%, the growth [14] was 11.1% and the growth [15] was 10.7%. The growth [16] was 35.8% and the growth [17] was 19.1%.

`O=C(/C=C/c1ccc(F)cc1)c1ccc(NC(=O)N2CCN(c3cc4c(cc3F)c(=O)c(C(=O)O)cn4C3CC3)CC2)cc1` showed a growth [1] of 71.9%, a growth [2] of 90.8% and a growth [3] of 96.9%. The growth [4] was 98.2%, the growth [5] was 99.4% and the growth [6] was 89.5%. For the same molecule, the growth [7] was 97.6%, the growth [8] was 90.3% and the growth [9] was 100%. For the same molecule, the growth [10] was 93.6%, the growth [11] was 75.7% and the growth [12] was 95.3%. The growth [13] was 92%, the growth [14] was 96.9% and the growth [15] was 57.1%. The growth [16] was 103% and the growth [17] was 100%.

With `CC(=O)Nc1cccc(-c2ccc3c(c2)NC(=O)/C3=C\c2ccc[nH]2)c1` the growth [1] was 9.65% (active), the growth [2] was 56.4% and the growth [3] was 38.4%. For the same molecule, the growth [4] was 53.1%, the growth [5] was 48.8% and the growth [6] was 43.4%. The growth [7] was 69.6%, the growth [8] was 64.6% and the growth [10] was 17.7%. For the same molecule, the growth [11] was 43.2%, the growth [12] was 25.6% and the growth [13] was 37.9%. It also gave a growth [14] of 17.8%, a growth [15] of 37% and a growth [16] of 57.1%. It also gave a growth [17] of 14.5%.

Work on `COc1cc2nc(-c3ccc(C(F)(F)F)cc3)cc(OCCN3CCCCC3)c2cc1OC` yielded a growth [1] of 19.2%, a growth [18] of 42.3% and a growth [2] of 78.2%. The growth [3] was 58.4%, the growth [4] was 81.8% and the growth [5] was 83.7%. The growth [8] was 74.7%, the growth [9] was 63.1% and the growth [10] was 85.1%. For the same molecule, the growth [11] was 40.4%, the growth [12] was 90.5% and the growth [13] was 98.8%. For the same molecule, the growth [14] was 79.5%, the growth [15] was 45.8% and the growth [16] was 76.7%. For the same molecule, the growth [17] was 80.3%.

`CC/C(=C\c1ccc(OC)cc1)C(=O)c1ccc(OC)cc1` showed a growth [1] of 108%, a growth [18] of 32.2% and a growth [2] of 74%. The growth [3] was 103%, the growth [4] was 77.2% and the growth [5] was 106%. The growth [8] was 99.9%, the growth [9] was 86.7% and the growth [10] was 85.8%. The growth [11] was 135%, the growth [12] was 73.1% and the growth [13] was 94.2%. For the same molecule, the growth [14] was 107%, the growth [15] was 90.8% and the growth [16] was 93.5%. The growth [17] was 96.3%.

`COc1ccc(C(=O)Cn2c(C(=O)c3ccccc3)nc3ccccc32)cc1` was tested, and the growth [1] was 13%, the growth [2] was 49.3% and the growth [3] was 62%. For the same molecule, the growth [4] was 40.4%, the growth [5] was 73% and the growth [6] was 10.1%. The growth [7] was 5.28% (active), the growth [8] was -7.32% (active) and the growth [9] was -28.3% (active). For the same molecule, the growth [10] was 38.1%, the growth [11] was 51.7% and the growth [12] was -43.3% (active). For the same molecule, the growth [13] was 10.6%, the growth [14] was 17.5% and the growth [15] was 15.7%. For the same molecule, the growth [17] was 20.4%.

`COc1ccc(/C=C(\C#N)n2nc3cccc(F)c3n2)cc1` was tested, and the growth [1] was 82.4%, the growth [2] was 100% and the growth [3] was 108%. For the same molecule, the growth [4] was 101%, the growth [5] was 108% and the growth [6] was 96.8%. It also gave a growth [7] of 109%, a growth [9] of 104% and a growth [10] of 90.5%. For the same molecule, the growth [11] was 109%, the growth [12] was 77.4% and the growth [13] was 103%. It also gave a growth [14] of 89.5%, a growth [15] of 101% and a growth [16] of 107%. It also gave a growth [17] of 93.7%.

`COc1cc2c(c(O)c1Cl)C(=O)c1c(O)cc(C[C@H](C)O)cc1[C@H]2[C@H]1c2cc(C[C@H](C)O)cc(O)c2C(=O)c2c1cc(OC)c(Cl)c2O` was tested, and the growth [1] was 12.3%, the growth [2] was 12.8% and the growth [3] was 8.75% (active). The growth [4] was 12.7%, the growth [5] was 8.1% (active) and the growth [6] was 10.4%. For the same molecule, the growth [7] was -20.4% (active), the growth [8] was 11% and the growth [9] was 71.3%. The growth [10] was 10.5%, the growth [11] was 17.2% and the growth [12] was 11.3%. The growth [13] was 17.8%, the growth [14] was 7.74% (active) and the growth [15] was 9.53% (active). It also gave a growth [16] of 25.9% and a growth [17] of 11.2%.

For `COc1ccc2[nH]c(O)c(/C=c3/cc4c(c(-c5ccc(F)cc5)n3)=Nc3ccccc3-4)c2c1`, the growth [1] was 6.4% (active), the growth [2] was 75.5% and the growth [3] was 119%. For the same molecule, the growth [4] was 81.6%, the growth [5] was 115% and the growth [6] was 96.8%. For the same molecule, the growth [7] was 94.7%, the growth [8] was 78.8% and the growth [9] was 52.1%. The growth [10] was 73.6%, the growth [11] was 98.9% and the growth [12] was 34.4%. For the same molecule, the growth [13] was 27.5%, the growth [14] was 26.8% and the growth [16] was 72.8%. It also gave a growth [17] of 43.7%.

With `COc1c(Cl)c2c(c(OC)c1OC)-c1ccc(SC)c(=O)cc1[C@@H](NC(=O)OCC(F)(F)F)CC2` the growth [1] was -0.191% (active), the growth [2] was 20% and the growth [3] was 35%. The growth [4] was 39.6%, the growth [5] was 48.2% and the growth [6] was 13.5%. The growth [7] was -14.2% (active), the growth [8] was 12.1% and the growth [9] was 14.6%. The growth [10] was 43.1%, the growth [11] was 5.25% (active) and the growth [12] was -36.9% (active). For the same molecule, the growth [13] was 21.9%, the growth [14] was 14.8% and the growth [15] was 1.82% (active). For the same molecule, the growth [16] was 21.6% and the growth [17] was 10.4%.
